Measured values: PubChem BioAssay AID1035 (National Center for Advancing Translational Sciences (NCATS), 2008)
Unmarked numbers belong to inactive results. No rule for the calls is given here.

Assay: HDAC Secondary Assay for qHTS Assay for Epigenetic Modulators
Details: HeLa nuclear extract HDAC activity, fluorogenic substrate, 20 min; at 48 µM; stronger effect = lower value
Description: NIH Molecular Libraries Screening Centers Network [MLSCN] NIH Chemical Genomics Center [NCGC] MLSCN Grant: 1 X01 MH079860-01 Assay Provider: Elisabeth D. Martinez, University of Texas SW Medical Center NCGC Assay Overview: This secondary assay characterizes selected actives identified in the qHTS of the Locus Derepression (LDR) assay (PubChem AID 597). The LDR assay detects the derepression of a GFP reporter that is stably integrated in a region of the genome of murine c127i mammary cells that is presumably silenced. Compounds that cause derepression of the locus to express GFP are identified by enumerating GFP positive cells using a laser-scanning microplate cytometer. […]
NCGC Assay Protocol Summary HeLa nuclear extracts and acetylated profluorescent substrate were incubated with vehicle, 0.5 uM TSA, or 48 uM indicated LDR compound for 20 min at ambient temperature and fluorescence was measured. Background-subtracted activity was expressed as a percent of uninhibited extract. […] For further details, see R.L. Johnson, W. Huang, A. Jadhav, C.P. Austin, J. Inglese, E.D. Martinez, A Quantitative High-Throughput Screen Identifies Potential Epigenetic Modulators of Gene Expression, Analytical Biochemistry (2007), doi: 10.1016/j.ab.2007.12.028

Structure (SMILES): CN1CSC(=S)N(C)C1
- remaining HDAC activity: 102%
